These results are taken from PubChem BioAssay AID2685 (National Center for Advancing Translational Sciences (NCATS), 2010).

Structures are written as SMILES. The whole screen tested about 320,000 compounds, of which about 2,100 (0.66%) were called active. Inconclusive results (about 53%) are left out. Calls follow the shape of the dose curve; as a rule, active = well fitted inhibition curve with a large enough effect in the signal ratio, with a control signal flat (not every such curve was filed as active); inconclusive = small, poorly fitted or top-dose-only effect, or effect the other way, or a change in a side signal; inactive = flat fitted curve, though single readings scatter; the % refers to the signal ratio. What follows is part of a selection rich in actives, with near analogues and random picks from the rest.
Potency is read from the fitted curve at half-maximal effect.

This assay in a line: qHTS Assay for Lipid Storage Modulators in Drosophila S3 Cells.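 As to cell number change: cells counted by Cell Tracker Red CMTPX staining in the red channel.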 The note with it: BODIPY lipid droplet fluorescence, 18-24 h, cells fed with added oleic acid; cell number change: measured here: cell count max response; series mostly up to 46.1 µM. An outline of the steps: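 Drosophila S3 cells loaded with oleic acid (400 uM, as added) and compounds at several concentrations; lipid droplets imaged by 488-nm laser-scanning cytometry, 500–530 nm intensity and object ratio to cell channel. Percent activity normalized to 20 uM Triacsin C.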
For orientation: Quantitative high-throughput screening tests each substance at several concentrations.
Consider `O=C(CN1CCCCC1)N1N=C(c2cccs2)CC1c1cccs1` (stereo not drawn), for which the Potency entry is “inactive” and the cell number change turned out to be 18.5%. In the same order, the values of `COc1ccc(N2CCN(Cc3nc(N)nc(Nc4ccccc4OC)n3)CC2)cc1` are “inactive” and -16.4%.

For `COc1ccc(OCC(=O)NCCc2c[nH]c3ccccc23)cc1`, the Potency result is “inactive” and the cell number change is -0.0954%.

With `Cc1ccc(S(N)(=O)=O)c(C)c1-n1cnnn1`, the Potency entry was “inactive” and the cell number change worked out at 3.24%. In the same order, the values of `CCc1cc(=O)oc2cc(C)cc(OC(C)C(=O)NC3CC(C)(C)NC(C)(C)C3)c12` (stereo not drawn) are “inactive” and 17.3%. In the same order, the values of `CCn1cc(C2=NOC(C(=O)Nc3ccc4c(c3)OCO4)C2)c(C)n1` (stereo not drawn) are 7.31 µM (active) and -25.4%. Consider `CC(=O)c1cc(-c2ccccc2)n(CC(=O)NC2CCCC2)c1C`, for which the Potency result is “inactive” and the cell number change is -1.74%. Taken in the same sequence, the figures for `Cc1cc(=O)oc2cc(OCC(=O)NCCCN3CCCC3=O)c(Cl)cc12` were “inactive” and -17.4%.

For the compound `O=C(Cc1ccc(F)cc1)N1CCN(c2ccc([N+](=O)[O-])cc2)CC1`, the Potency entry is “inactive” and the cell number change was 11.6%.

Turning to `O=C(COc1ccc(S(=O)(=O)N2CCOCC2)cc1)Nc1ccccc1Cl`, the Potency is 1.84 µM (active) and the cell number change came out at 7.69%. Take `CCOCCCNC(=O)c1c(-c2ccccc2)noc1C`: the Potency is 20.6 µM (active) and the cell number change is -15.4%. Taken in the same sequence, the figures for `CS(=O)(=O)N(CC(=O)N/N=C/c1ccco1)c1ccccc1Br` were “inactive” and 2.71%. In the same order, the values of `COc1ccc(N2CCCC2)c(NC(=O)c2ccc(Br)o2)c1` are “inactive” and 13.9%. For the compound `CCOc1ccc(CCNC(=O)c2nnc(Cc3ccc(F)cc3)o2)cc1OCC`, the Potency entry is “inactive” and the cell number change is -1.72%. In the same order, the values of `Cn1c(C(=O)OCC(=O)NCC2CCCO2)cc2sccc21` (stereo not drawn) are “inactive” and 0.161%. Consider `O=C(CCl)N1c2ccccc2OCC1c1ccccc1` (stereo not drawn), for which the Potency result was “inactive” and the cell number change came to -20.4%. In the same order, the values of `Cc1ccc(-c2nn(C)c(=O)c3ccccc23)cc1CNC(=O)/C=C/c1ccccc1` are “inactive” and -24.2%.

On to `O=C(CCN1C(=O)/C(=C/c2ccccc2F)SC1=S)Nc1ccccn1`, for which the Potency result is “inactive” and the cell number change is 23.3%. In the same order, the values of `CCN1C(=O)[C@H]2[C@@H](c3ccc(C)cc3)N3C(=O)N(c4ccc(C(F)(F)F)cc4)C(=O)[C@@]3(CC(C)C)[C@H]2C1=O` are 18.4 µM (active) and 11.1%.

As to `CC1(C)CC(=O)C=C(Nc2ccc(F)cc2)C1`, the Potency result is “inactive”. Turning to `Cc1ccc2c(c1)N(CC(=O)NCCC1=CCCCC1)C(=O)c1cccnc1O2`, the Potency result was “inactive” and the cell number change is 12.4%. For the compound `O=C(Nc1ccccc1)NC1CCN(Cc2c(F)cccc2Cl)CC1`, the Potency entry was “inactive” and the cell number change is 4.31%.

Consider `O=C(CCC(=O)c1ccc(Cl)cc1)NCc1ccccc1`, for which the Potency result is “inactive” and the cell number change was -20.1%. In the same order, the values of `COc1cccc(C(=O)N(Cc2nc(-c3cccc(C)c3)no2)C(C)C)c1OC` are 18.4 µM (active) and -16.8%. In the same order, the values of `NC(=NCCc1ccccc1)NS(=O)(=O)c1cccs1` are “inactive” and -0.301%. Taken in the same sequence, the figures for `Cc1ccc(-n2ncc(C(=O)O)c2C2CCN(C(=O)OC(C)(C)C)CC2)cc1` were “inactive” and -23.6%. `CC(C)N(Cc1nc(-c2ccccc2)no1)C(=O)C(C)(C)C`: the Potency result was “inactive”. As to `CC(=O)c1cccc(NC(=O)C2=CC(c3cccs3)=NS(=O)(=O)N2C)c1`, the Potency result is “inactive”. Consider `Cc1c(C)n(C)c2ccc(C(=O)NCCCN3CCN(c4ccc(F)cc4)CC3)cc12`, for which the Potency result is “inactive” and the cell number change is 4.18%.

Regarding `Cc1c(Br)cc(C(=O)NC2CCCCC2)c(C)c1C`, the Potency entry is “inactive” and the cell number change was -1.86%.

Take `COc1ccc(NC(=O)CC2C(=O)NCCN2C(=O)Nc2ccc(C(F)(F)F)cc2)cc1` (stereo not drawn): the Potency entry is “inactive” and the cell number change amounted to 12.2%.

In the case of `CC1=C(C(=O)OCC(C)C)[C@]23C(=O)c4ccccc4[C@@]2(O1)OC(N)=C3C#N`, the Potency result was “inactive” and the cell number change is -12%. Taken in the same sequence, the figures for `COc1cccc(-c2nn(-c3ccc(C)cc3)cc2C(=O)N(C)CC(=O)Nc2cccc(F)c2)c1` were 6.51 µM (active) and -27.2%. For the compound `O=C(CSc1nnc(Nc2ccccc2F)s1)NC1CCCC1`, the Potency was 11.6 µM (active) and the cell number change is -17.4%. Take `NC(=O)c1c(NC(=O)c2ccccc2)sc2c1CCC2`: the Potency entry was “inactive” and the cell number change stood at -24.3%. For the compound `CCn1ccnc1CN1CCC(n2nccc2NC(=O)CCc2ccccc2)CC1`, the Potency result is “inactive” and the cell number change is -1.05%. In the same order, the values of `CC1CCN(Cc2nnnn2-c2ccc(Cl)cc2)CC1` are 13 µM (active) and -6.07%.

Consider `CCn1cc(C(=O)OCC(=O)OC2CC(C)CCC2C(C)C)c(=O)c2ccc(C)nc21` (stereo not drawn), for which the Potency result is “inactive”. With `CCC(=O)Nc1ccc(NC(=O)CSc2nc3cc4c(cc3cc2C)CCC4)cc1`, the Potency result was “inactive” and the cell number change came out at 0.207%. As to `COC(=O)c1c(NC(=O)c2cccnc2Cl)sc(C(=O)N(C)C)c1C`, the Potency result was “inactive” and the cell number change was 7.02%.

`COc1cc(OC)c(NC(=O)C(=O)CC(=O)c2ccc(C)cc2C)cc1Cl`: the Potency entry is “inactive” and the cell number change was -12.6%. Taken in the same sequence, the figures for `N=c1c(C(=O)NCc2ccco2)cc2c(=O)n3ccccc3nc2n1Cc1ccccc1` were “inactive” and -4.14%. In the same order, the values of `COC(=O)C(NC(=O)c1ccccc1Cl)(Nc1ncc(S(=O)(=O)c2ccc([N+](=O)[O-])cc2)s1)C(F)(F)F` (stereo not drawn) are 20.6 µM (active) and 9.68%.

Consider `CC(C)(C)C(=O)c1sc2nc(-c3cccs3)cc(C(F)(F)F)c2c1N`, for which the Potency result was “inactive” and the cell number change worked out at -8.91%. Taken in the same sequence, the figures for `CN(C(=O)CCN1C(=O)/C(=C/c2ccccc2)SC1=S)C1CCS(=O)(=O)C1` (stereo not drawn) were “inactive” and 10.8%. In the same order, the values of `CCSc1nnc(NC(=O)c2nc(S(=O)(=O)Cc3ccc(F)cc3)ncc2Cl)s1` are “inactive” and -9.14%.
